Source: PubChem BioAssay
Active and inactive are the calls of the source.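 The calls were made as follows, unless noted: active = visual image review flags a hit and inhibition of aggregation exceeds 20%; inconclusive = visual hit but inhibition at or below 20%; inactive = no hit on visual image review.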

Columns and labels:
[1] = inhibitors of TNFa-induced NFkB p65 translocation, primary screen, imaging, HUVEC, MLSMR starter and 10KST1 sets (AID 438;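 active = inhibition above 20% together with a positive visual image hit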;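 also: compound added about 3h40 before a 20 min TNFalpha stimulation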;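 as to inhibition: signal is the nuclear over cytoplasmic p65 intensity ratio per well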); conditions: HUVEC TNFa-induced p65 nuclear translocation; cell count: measured here: nuclei count (cytotoxicity indicator), at 2.08 µM; inhibition: at 2 µM, stronger effect = higher value, 0% TNFa-plus-vehicle, 100% no-TNFa wells
[2] = reduction of polyQ htt aggregates in cells – imaging, exon1htt(103Q)mCFP cells, high-content imaging, primary screen (AID 483); conditions: exon1htt(103Q)mCFP cell line, aggregate imaging, at 2 µM; inhibition of aggregation: stronger effect = higher value; nuclei count: measured here: cell count, toxicity;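 also: compound exposure lasted 3 days before fixation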;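 as to nuclei count: percent of the per-plate median nuclei count of sample wells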
[3] = endothelial E-selectin expression blockers – imaging, HUVEC, immunofluorescence, MLSMR starter and 10KST1 sets, primary screen (AID 487;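 active = visually confirmed hit in the image check and inhibition above 20%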;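 as to inhibition: signal is fraction of cell area covered by stained E-selectin grains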;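 as to nuclei count: 100% = median nuclei count of all wells on the same plate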); conditions: HUVEC TNFalpha-induced E-selectin immunofluorescence imaging, at 2 µM; inhibition: stronger effect = higher value; nuclei count: measured here: cell number, toxicity
[4] = molecular target: Voltage-gated potassium channel subunit beta-2 (Rattus norvegicus) (UniProt P62483); assay: inhibitors of rat Kvbeta2 reductase activity – biochemical, NADPH fluorescence, primary screen (AID 622;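 active = fluorescence slope higher than the sample average by over 3 SD, cut at about -0.22 in these data, passing the limit was not always enough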;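 also: slope of raw intensity against log time taken from 70 to 1610 s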); conditions: recombinant KvBeta, 4-cyanobenzaldehyde reduction, at 10 µM, stronger effect = higher value
Voltage-gated potassium channel subunit beta-2 (Rattus norvegicus), sequence (P62483 whole entry, looked up): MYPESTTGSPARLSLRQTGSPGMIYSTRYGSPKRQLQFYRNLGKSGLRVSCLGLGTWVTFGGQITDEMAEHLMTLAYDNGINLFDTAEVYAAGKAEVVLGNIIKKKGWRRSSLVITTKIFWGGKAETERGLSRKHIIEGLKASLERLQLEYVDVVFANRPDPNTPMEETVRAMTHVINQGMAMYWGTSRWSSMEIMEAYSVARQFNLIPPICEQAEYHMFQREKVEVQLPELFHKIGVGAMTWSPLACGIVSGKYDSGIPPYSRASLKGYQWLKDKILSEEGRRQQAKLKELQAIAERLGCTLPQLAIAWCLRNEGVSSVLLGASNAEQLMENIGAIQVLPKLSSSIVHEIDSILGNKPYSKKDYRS

[5] = molecular target: Voltage-gated potassium channel subunit beta-2 (Rattus norvegicus) (UniProt P62483); assay: enhancers of rat Kvbeta2 NADPH turnover – biochemical, NADPH fluorescence, primary screen (AID 623;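 active = NADPH fluorescence slope more negative than the mean of all samples by about 3 SD, 99.7% confidence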;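 also: fluorescence intensity change per second fitted from 20 to 320 s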); conditions: Recombinant KvBeta, NADPH fluorescence decrease slope, 10 min; at 10 µM; stronger effect = lower value
[6] = molecular target: Alpha-2C adrenergic receptor (Homo sapiens) (UniProt P18825); assay: compounds altering alpha2C-coupled GIRK flux – cell-based, HEK293 alpha2C/GIRK1/2, thallium flux, primary screen (AID 624;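 active = fluorescence slope after compound addition differing from the mean of all screened samples at 99.7% confidence, in either direction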;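 also: slope of fluorescence ratio to pre-addition baseline per second over 15 to 24 s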); conditions: thallium flux BTC fluorescence, at 10 µM, actives lie on both sides
Alpha-2C adrenergic receptor (Homo sapiens), sequence (P18825 whole entry, looked up): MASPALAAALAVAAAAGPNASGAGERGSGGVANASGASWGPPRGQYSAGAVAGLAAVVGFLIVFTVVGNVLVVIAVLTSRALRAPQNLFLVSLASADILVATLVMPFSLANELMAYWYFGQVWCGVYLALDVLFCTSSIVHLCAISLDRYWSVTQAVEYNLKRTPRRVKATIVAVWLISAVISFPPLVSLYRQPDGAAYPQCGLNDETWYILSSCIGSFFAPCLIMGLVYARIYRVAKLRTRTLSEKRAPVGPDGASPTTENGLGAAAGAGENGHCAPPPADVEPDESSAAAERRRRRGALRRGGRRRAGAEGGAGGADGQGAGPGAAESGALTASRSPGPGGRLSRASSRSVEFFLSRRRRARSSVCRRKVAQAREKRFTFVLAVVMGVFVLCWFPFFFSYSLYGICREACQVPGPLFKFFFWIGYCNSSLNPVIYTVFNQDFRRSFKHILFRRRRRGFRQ

[7] = blockers of RIG-like receptor reporter activation – cell-based, Sendai virus stimulus, luciferase, 10K MLSCN set, TLR/RLR signaling modifier project, primary screen (AID 602276;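 active = inhibition at or above 50% at 10 µM; inactive = inhibition below 50%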;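 also: firefly luciferase from ISG56 promoter only with Renilla not read in this screen; 0% = Sendai virus plus DMSO and 100% = medium plus DMSO without virus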); conditions: HEK293 RL24 IRF3 luciferase reporter, at 10 µM, stronger effect = higher value
[8] = TLR3 IRF3 reporter activation blockers – cell-based, poly I:C stimulus, luciferase, 10K MLSCN set, primary screen (AID 602277;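 active = inhibition of the reporter signal at or above 50%; inactive = inhibition below 50%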); conditions: HEK293-TLR3 RL24 IRF3 luciferase reporter, at 10 µM, stronger effect = higher value

Row | Compound | cell count [1] | inhibition [1] | inhibition of aggregation [2] | nuclei count [2] | inhibition [3] | nuclei count [3] | fluorescence slope [4] | NADPH fluorescence slope [5] | slope [6] | inhibition [7] | inhibition [8]
1 | CSc1oc(-c2ccccc2)nc1S(=O)(=O)c1ccc(F)cc1 | 417 | 8.3% (inactive) | 1% (inactive) | 101% | -45.5% (inactive) | 107% | -0.481 (inactive) | -3.1e-05 (inactive) | 0.00494 (inactive) | 16.4% (inactive) | 22.3% (inactive)
2 | Cc1nc2c(-c3ccc(F)cc3)c(C)nn2c(C)c1CCC(=O)NC(C)CCc1ccco1 (configuration not stated) | 791 | 0.6% (inactive) | -37.7% (inactive) | 99.5% | -23.2% (inactive) | 110% | -0.568 (inactive) | -3.3e-05 (inactive) | 0.00479 (inactive) | 4.5% (inactive) | 26.9% (inactive)
3 | OC(CN1CCN(c2ccccc2)CC1)c1ccc2c(c1)CCN2 (configuration not stated) | 604 | -1.6% (inactive) | 9.3% (inactive) | 82.3% | -60.6% (inactive) | 108% | -0.571 (inactive) | -2.8e-05 (inactive) | 0.00657 (inactive) | 6.89% (inactive) | 32.4% (inactive)
4 | CCN(CC)C(=O)c1ccc(CS(=O)(=O)c2ccc(OC)cc2)o1 | 560 | -2% (inactive) | 1.4% (inactive) | 102% | -67.7% (inactive) | 125% | -0.599 (inactive) | -3e-05 (inactive) | 0.00698 (inactive) | -17.1% (inactive) | -10.1% (inactive)
5 | COc1cc2c(c(OC)c1)C(c1ccncc1)CC(=O)N2 (configuration not stated) | 624 | -11.6% (inactive) | -25.7% (inactive) | 111% | -42.5% (inactive) | 116% | -0.565 (inactive) | -2.7e-06 (inactive) | 0.0063 (inactive) | -9.07% (inactive) | 3.48% (inactive)
6 | O=c1c2cc(Cl)ccc2[nH]c(=S)n1Cc1ccco1 | 439 | 5.3% (inactive) | 13.5% (inactive) | 89.7% | -36.1% (inactive) | 102% | -0.597 (inactive) | -4.8e-05 (inactive) | 0.00334 (inactive) | 9.24% (inactive) | 20.2% (inactive)
7 | O=C(CCc1nc2ccccc2s1)OCC(=O)N1CCN(C(=O)c2ccco2)CC1 | 641 | -7.6% (inactive) | -0.7% (inactive) | 100% | -126% (inactive) | 128% | -0.584 (inactive) | -2.7e-05 (inactive) | 0.00548 (inactive) | 14.9% (inactive) | 24.8% (inactive)
